Test [1] is described as follows: Nuclear factor erythroid 2-related factor 2/antioxidant responsive element (Nrf2/ARE) small molecule agonists: qHTS cell viability counter screen in human keratinocytes (AID 1919968; active = well fitted curve in the direction sought with a large enough effect in the repeat runs; an effect the other way counts as inactive or inconclusive; also: nearly all actives have a fitted effect of over 55% in size; also: potency is read from the fitted curve at half-maximal effect). In short, it runs like this: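 Measured as CellTiter-Fluor fluorescence, this readout tracks cytotoxicity in the same wells as the ARE-luciferase screen. HaCaT reporter cells (1,500/well) received compounds after a 5 h pre-incubation and were exposed for 23 h.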
(In qHTS, concentration-response curves come from the screen itself.)

Test [2] is described as follows: Nuclear factor erythroid 2-related factor 2/antioxidant responsive element (Nrf2/ARE) small molecule agonists: luciferase reporter gene qHTS assay in human keratinocytes (AID 1919969; also: nearly all actives have a fitted effect of over 35% in size; also: potency is read from the fitted curve at half-maximal effect). (A reporter such as luciferase makes a cellular process visible.)
Test [3] concerns the target Gonadotropin-releasing hormone receptor (Homo sapiens) (UniProt P30968). As to the kind of experiment: Human gonadotropin-releasing hormone receptor (GnRHR) small molecule agonists, calcium flux assay in GnRHR-HEK293 cells (AID 1920063). Also: nearly all actives have a fitted effect of over 35% in size. Summed up:
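Fluorescence kinetics (480 nm excitation, 540 nm emission; 3 min, 1 s steps) report calcium mobilisation in human GnRHR-HEK293 cells in agonist mode. Dye incubation: 1 h, 37 C.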
(Calcium flux is commonly read through the fluorescence of an indicator in the cells.)

Test [4] concerns the target KiSS-1 receptor (Homo sapiens) (UniProt Q969F8). The test is described as follows: Human kisspeptin (KISS1R) small molecule agonists, calcium flux assay in KISS1R-HEK293 cells (AID 1920064; active = well fitted curve in the direction sought with a large enough effect in the repeat runs; an effect the other way counts as inactive or inconclusive). Summed up: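 Measures KISS1R agonism through calcium-sensitive dye fluorescence in stably transfected HEK293 cells, read for 3 min after pin-tool compound delivery; 15-point titrations in triplicate.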

Test [5] is described as follows: G protein-coupled receptor (GPCR) small molecule agonists, calcium flux assay: HEK293 wild type cell line counter screen (AID 1920065). In short, it runs like this:
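Readout: fluorescence at 480 nm excitation/540 nm emission, sampled at 1 s intervals for 3 min. Cells had been cultured 18 h, then dye-loaded 1 h at 37 C before compound or ATP addition.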

The nature of test [6]: p53 small molecule agonists, cell-based qHTS assay with human liver microsomes (AID 1963577).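 Also: p53 response element beta-lactamase reporter cells with liver microsomes plus NADPH.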 In short, it runs like this: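 With metabolic activation: human liver microsomes (0.5 mg/mL final) plus NADPH (0.5 mg/mL final) added alongside compounds to p53RE-bla cells; 16 h 37 C exposure; beta-lactamase read by LiveBLAzer fluorescence.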
Test [7] is described as follows: p53 small molecule agonists, cell-based qHTS assay with rat liver microsomes (AID 1963578). In short, it runs like this:
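Metabolic activation by rat liver microsomes and NADPH, each 0.5 mg/mL final, added right after compounds to p53RE-bla reporter cells (4,000/well, plated 5 h earlier). 16 h at 37 C, then LiveBLAzer substrate for 2 h at room temperature in the dark; fluorescence read-out.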

The nature of test [8]: p53 small molecule agonists, cell-based qHTS assay with human liver microsomes: qHTS cell viability counter screen (AID 1963579). Also: nearly all actives have a fitted effect of over 45% in size. In short, it runs like this: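 Metabolic activation used human liver microsomes and NADPH, both 0.5 mg/mL final, over 16 hours at 37 C on p53RE-bla cells (4,000/well). Cytotoxicity measured by CellTiter-Glo luminescence, 30 min at room temperature.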

Test [9] is described as follows: p53 small molecule agonists, cell-based qHTS assay with rat liver microsomes: qHTS cell viability counter screen (AID 1963580). Also: nearly all actives have a fitted effect of over 45% in size. Summed up:
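p53RE-bla HCT-116 cells were exposed 16 h at 37 C to compounds with rat liver microsomes (0.5 mg/mL) and NADPH (0.5 mg/mL). Viability was measured in the same wells as ATP content by CellTiter-Glo luminescence.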

A short description of test [10]: p53 small molecule agonists, cell-based qHTS assay: qHTS cell viability counter screen (AID 1963581). Also: nearly all actives have a fitted effect of over 45% in size. In short, it runs like this: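 In the same plates used for the p53 bla reporter, HCT-116 cells given compounds for 16 h at 37 C received CellTiter-Glo; luminescence was recorded 30 min later at room temperature.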
The nature of test [11]: p53 small molecule agonists, cell-based qHTS assay (AID 1963582; active = well fitted activation curve with a large enough effect in the signal ratio in the repeat runs, not every such curve was filed as active; the % refers to the signal ratio). Summed up:
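Compounds are pin-transferred in DMSO onto p53RE-bla cells and incubated 16 h at 37 C. The B/G FRET beta-lactamase substrate is then applied for 2 h at RT and fluorescence recorded.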

Test [12] has as its target 5-hydroxytryptamine receptor 2A (Homo sapiens) (UniProt P28223). As to the kind of experiment: 5-hydroxytryptamine receptor 2A (HTR2A) small molecule antagonists, cell-based qHTS assay (AID 1963586). Also: nearly all actives have a fitted effect of over 45% in size. Summed up:
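Antagonist-mode intracellular calcium assay: DOI (4 nM) added after 5 min compound pre-incubation at room temperature to dye-loaded HTR2A-CHO cells. Fluorescence followed for 3 min, sampled every second.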

The target is the same in test [13]. The test is described as follows: 5-hydroxytryptamine receptor 2A (HTR2A) small molecule agonists, cell-based qHTS assay (AID 1963587). Also: nearly all actives have a fitted effect of over 30% in size. In short, it runs like this: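 CHO cells stably expressing human HTR2A, plated 18 h, loaded with calcium dye 1 h at 37 C. Agonist mode: compounds added and intracellular calcium fluorescence recorded kinetically for 2 min at 1 sec intervals.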

The target of test [14] is Muscarinic acetylcholine receptor M1 (Homo sapiens) (UniProt P11229). The test is described as follows: Cholinergic receptor muscarinic 1 (CHRM1) small molecule antagonists, cell-based qHTS assay (AID 1963588). Also: nearly all actives have a fitted effect of over 40% in size. Summed up: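 CHRM1-CHO calcium-flux assay, antagonist mode. Cells were seeded 18 h, dye-loaded 1 h at 37 C and given compound for 5 min at RT, then acetylcholine was added at 50nM. FDSS fluorescence was read 3 min; 15 concentrations, three runs.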

Test [15] has the same target. As to the kind of experiment: Cholinergic receptor muscarinic 1 (CHRM1) small molecule agonists, cell-based qHTS assay (AID 1963589). Also: nearly all actives have a fitted effect of over 35% in size. In short, it runs like this: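 Each compound was tested at 15 concentrations across three independent runs on dye-loaded CHO cells stably expressing human CHRM1, reading intracellular calcium fluorescence kinetically at 1 sec intervals.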

Test [16] is described as follows: cAMP Responsive Elements (CRE) small molecule agonists, cell-based qHTS assay (AID 1963590). In short, it runs like this: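 Cell line: CRE-bla HEK 293T; medium DMEM/10% dialyzed FBS/0.1 mM NEAA/1 mM pyruvate/25 mM HEPES; 3 h compound exposure; beta-lactamase FRET readout after 2 h substrate loading at RT.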
The nature of test [17]: cAMP Responsive Elements (CRE) small molecule antagonists, cell-based qHTS assay (AID 1963591; active = well fitted inhibition curve with a large enough effect in the signal ratio in the repeat runs, not every such curve was filed as active; the % refers to the signal ratio). In short, it runs like this: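 Inhibition of NKH477-driven (0.25 uM final) CRE-beta-lactamase signal in HEK293T cells, 3 h compound exposure at 37 °C, detected by FRET substrate fluorescence.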
In test [18] the target is Beta-2 adrenergic receptor (Homo sapiens) (UniProt P07550). As to the kind of experiment: Adrenergic beta2 receptor (ADRB2) small molecule antagonists, cell-based qHTS assay (AID 1963592). Also: series mostly up to about 92 µM; nearly all actives have a fitted effect of over 50% in size. Summed up: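 Cells (CHO, stable ADRB2 overexpression) incubated 18-20hr at 37C; compounds added from DMSO; agonist mix (1nM isoproterenol, 100uM IBMX, 25uM Ro-20-1724) added; 0.5hr RT; d2-cAMP and anti-cAMP-cryptate added; 1hr RT; 665/615 nm read.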

Test [19] addresses D(2) dopamine receptor (Homo sapiens) (UniProt P14416). The test is described as follows: Dopamine D2 receptor (DRD2) small molecule agonists, cell-based qHTS assay (AID 1963594). Also: nearly all actives have a fitted effect of over 35% in size. In short, it runs like this:
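HEK293 cells stably expressing human DRD2, pre-treated with PDE inhibitor Ro20-1724 (0.1 mM final) and compound 10 min at room temperature, then stimulated with NKH477 (200nM […]) for 30 min. cAMP read by HTRF (665/620 nm).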

For test [20] the target is unchanged. The test is described as follows: Dopamine D2 receptor (DRD2) small molecule antagonists, cell-based qHTS assay (AID 1963595; active = well fitted inhibition curve with a large enough effect in the signal ratio in the repeat runs, with a control signal flat; the % refers to the signal ratio). In short, it runs like this: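 Cells were plated and grown for 24 h at 37 °C. Ro20-1724 (0.1 mM final) went in first, then compound for 10 min. NKH477 (200 nM) with quinpirole (12 nM) followed for 30 min at RT, then HTRF detection reagents for 1 h.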

Values joined by “and” are separate entries in the source; they are usually repeats but may differ in a detail not shown here. Identical values can stand only once. Records with an inconclusive call do not appear. More than one record can exist for a structure, and the calls need not agree. Active and inactive are the calls of the source. Unless noted, calls follow the shape of the full dose curve.

KiSS-1 receptor (Homo sapiens), sequence (Q969F8 whole entry, looked up): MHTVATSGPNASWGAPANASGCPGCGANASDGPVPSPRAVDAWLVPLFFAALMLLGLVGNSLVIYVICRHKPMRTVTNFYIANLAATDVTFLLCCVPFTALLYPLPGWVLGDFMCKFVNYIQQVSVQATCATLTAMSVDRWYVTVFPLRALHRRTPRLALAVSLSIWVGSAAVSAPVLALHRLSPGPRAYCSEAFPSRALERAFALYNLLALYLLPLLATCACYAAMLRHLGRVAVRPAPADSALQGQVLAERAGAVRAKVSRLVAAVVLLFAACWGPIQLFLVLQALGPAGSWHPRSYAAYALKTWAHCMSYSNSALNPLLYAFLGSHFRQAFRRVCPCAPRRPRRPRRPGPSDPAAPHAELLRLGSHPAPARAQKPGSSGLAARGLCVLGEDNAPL
Beta-2 adrenergic receptor (Homo sapiens), sequence (P07550 whole entry, looked up): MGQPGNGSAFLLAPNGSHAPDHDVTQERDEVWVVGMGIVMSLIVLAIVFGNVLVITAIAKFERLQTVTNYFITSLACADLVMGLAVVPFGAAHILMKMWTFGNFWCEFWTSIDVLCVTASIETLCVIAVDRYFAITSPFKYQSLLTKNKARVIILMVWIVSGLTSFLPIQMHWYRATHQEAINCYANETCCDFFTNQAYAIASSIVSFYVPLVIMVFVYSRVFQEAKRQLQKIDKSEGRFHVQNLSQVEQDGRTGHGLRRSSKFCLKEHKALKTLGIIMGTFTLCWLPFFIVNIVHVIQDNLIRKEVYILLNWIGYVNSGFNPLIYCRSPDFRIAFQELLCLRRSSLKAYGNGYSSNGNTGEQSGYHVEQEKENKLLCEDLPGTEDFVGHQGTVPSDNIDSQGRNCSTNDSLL
D(2) dopamine receptor (Homo sapiens), sequence (P14416 whole entry, looked up): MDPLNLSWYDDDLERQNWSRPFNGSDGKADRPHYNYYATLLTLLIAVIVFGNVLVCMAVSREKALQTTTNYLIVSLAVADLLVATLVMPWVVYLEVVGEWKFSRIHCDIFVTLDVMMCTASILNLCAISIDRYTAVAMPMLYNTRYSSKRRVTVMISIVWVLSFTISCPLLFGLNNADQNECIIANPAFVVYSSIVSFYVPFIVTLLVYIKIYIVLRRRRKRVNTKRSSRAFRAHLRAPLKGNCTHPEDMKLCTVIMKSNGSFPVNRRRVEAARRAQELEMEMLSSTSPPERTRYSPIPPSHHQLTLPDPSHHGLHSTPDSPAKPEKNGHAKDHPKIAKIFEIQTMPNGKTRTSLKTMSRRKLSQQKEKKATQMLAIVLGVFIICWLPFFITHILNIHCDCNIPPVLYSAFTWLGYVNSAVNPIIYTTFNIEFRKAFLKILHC
5-hydroxytryptamine receptor 2A (Homo sapiens), sequence (P28223 whole entry, looked up): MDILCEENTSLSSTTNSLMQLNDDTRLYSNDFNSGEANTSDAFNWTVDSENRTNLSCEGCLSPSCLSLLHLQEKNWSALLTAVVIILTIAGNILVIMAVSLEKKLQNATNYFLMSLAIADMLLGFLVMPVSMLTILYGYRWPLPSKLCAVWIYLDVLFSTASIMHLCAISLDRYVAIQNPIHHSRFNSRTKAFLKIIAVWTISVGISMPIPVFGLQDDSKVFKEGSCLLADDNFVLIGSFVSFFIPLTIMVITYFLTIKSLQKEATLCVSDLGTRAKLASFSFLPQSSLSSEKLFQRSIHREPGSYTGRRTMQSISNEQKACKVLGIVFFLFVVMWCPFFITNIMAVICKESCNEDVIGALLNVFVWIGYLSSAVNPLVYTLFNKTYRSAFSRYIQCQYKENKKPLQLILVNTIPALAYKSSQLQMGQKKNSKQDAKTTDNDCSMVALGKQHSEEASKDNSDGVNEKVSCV
Muscarinic acetylcholine receptor M1 (Homo sapiens), sequence (P11229 whole entry, looked up): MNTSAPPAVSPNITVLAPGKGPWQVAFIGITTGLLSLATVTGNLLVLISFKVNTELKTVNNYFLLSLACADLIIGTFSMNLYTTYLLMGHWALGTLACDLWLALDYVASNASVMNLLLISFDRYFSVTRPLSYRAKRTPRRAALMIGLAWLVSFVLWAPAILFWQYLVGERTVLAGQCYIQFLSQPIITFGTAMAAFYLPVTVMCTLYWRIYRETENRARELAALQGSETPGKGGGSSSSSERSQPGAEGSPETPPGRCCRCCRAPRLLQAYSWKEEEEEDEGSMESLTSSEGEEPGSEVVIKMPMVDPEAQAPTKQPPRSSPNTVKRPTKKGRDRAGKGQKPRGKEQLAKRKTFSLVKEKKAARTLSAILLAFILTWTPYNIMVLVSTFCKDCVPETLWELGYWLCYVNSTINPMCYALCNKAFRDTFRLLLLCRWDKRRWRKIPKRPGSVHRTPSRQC
Gonadotropin-releasing hormone receptor (Homo sapiens), sequence (P30968 whole entry, looked up): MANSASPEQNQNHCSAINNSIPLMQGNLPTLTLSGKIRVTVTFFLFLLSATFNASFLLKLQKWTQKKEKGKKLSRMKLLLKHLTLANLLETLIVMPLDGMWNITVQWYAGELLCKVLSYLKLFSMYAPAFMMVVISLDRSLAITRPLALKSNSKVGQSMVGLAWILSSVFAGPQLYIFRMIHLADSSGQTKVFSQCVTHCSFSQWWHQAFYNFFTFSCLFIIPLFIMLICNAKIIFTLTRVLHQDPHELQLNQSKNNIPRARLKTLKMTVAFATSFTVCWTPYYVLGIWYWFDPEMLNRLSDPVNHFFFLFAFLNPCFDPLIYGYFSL

Take `O=S(=O)(O)C(F)(F)C(F)(F)C(F)(F)C(F)(F)C(F)(F)C(F)(F)C(F)(F)C(F)(F)F`: the Potency result in test [1] was “inactive and 61.1 µM (active)”; in test [2], “inactive and 61.1 µM (active)”. The Potency result in test [3], in test [4], in test [5], in test [6], in test [7] and in test [8] was “inactive” each time. Besides, the Potency result in test [9], in [10], in test [11], in test [12], in test [13] and in test [14] was “inactive” throughout. Also, the Potency result in test [15], in [16], in test [17], in [18], in [19] and in [20] was “inactive” in each case.
Regarding `CC(C)OC(=O)Nc1ccccc1`, the Potency result in test [1], in test [2], in test [3], in test [4], in [5] and in [6] was “inactive” throughout. Also, the Potency entry in test [7], in test [8], in test [9], in test [10], in test [11] and in test [12] was “inactive” throughout. Besides, the Potency result in [13], in test [14], in test [15], in test [16], in [17] and in test [18] was “inactive” each time. Also, in test [20], the Potency result is “inactive”.
Turning to `CCC(C)n1c(=O)[nH]c(C)c(Br)c1=O` (stereo not drawn), the Potency entry in test [1], in test [2], in [3], in test [4], in test [5] and in [6] was “inactive” each time. Moreover, the Potency entry in [7], in test [8], in test [9], in test [10], in [11] and in [12] was “inactive” in each case. For the same molecule, the Potency entry in [13], in test [14], in test [15], in test [16], in test [17] and in test [18] was “inactive” throughout. In addition, the Potency entry in [20] is “inactive”.
Regarding `CCOC(=O)C(c1c(O)c2ccccc2oc1=O)c1c(O)c2ccccc2oc1=O`, the Potency result in test [1], in test [2], in test [3], in [4], in test [5] and in [6] was “inactive” in each case. The Potency result in test [7], in test [8], in [9], in test [10], in test [11] and in [12] was “inactive” each time. For the same molecule, the Potency result in test [13], in test [14], in test [15], in test [16], in test [17] and in test [18] was “inactive” in each case. The Potency result in test [19] and in test [20] was “inactive” throughout.
Consider `Cc1ccc(O)c(C)c1`, for which the Potency result in [1], in test [2], in [3], in [4], in test [5] and in test [6] was “inactive” throughout. Besides, the Potency entry in test [7], in [8], in test [9], in [10], in [11] and in test [12] was “inactive” throughout. Moreover, the Potency result in [13], in test [14], in [15], in [16], in test [17] and in [18] was “inactive” throughout. Moreover, the Potency entry in [19] and in test [20] was “inactive” throughout.
Take `CCCCCCCCCBr`: the Potency entry in [1], in [2], in [3], in test [4], in test [5] and in test [6] was “inactive” throughout. The Potency entry in test [7], in test [8], in [9], in [10], in [11] and in [12] was “inactive” in each case. Further, the Potency entry in test [13], in [14], in [15], in [16], in test [17] and in [18] was “inactive” in each case. For the same molecule, the Potency entry in [19] and in test [20] was “inactive” each time.
With `C=CC#N`, the Potency result in [1], in test [2], in test [3], in [4], in test [5] and in test [6] was “inactive” each time. Further, the Potency entry in [7], in test [8], in test [9], in test [10], in [11] and in test [12] was “inactive” in each case. The Potency entry in [13], in test [14], in test [15], in test [16], in [17] and in [18] was “inactive” throughout. The Potency result in test [19] and in test [20] was “inactive” in each case.
In the case of `CC(=O)[C@H]1CC[C@H]2[C@@H]3CC[C@H]4C[C@](C)(O)CC[C@]4(C)[C@H]3CC[C@]12C`, the Potency entry in test [1], in test [2], in test [3], in test [4], in [5] and in test [6] was “inactive” in each case. The Potency entry in test [7], in [8], in test [9], in test [10], in test [11] and in test [12] was “inactive” in each case. Also, the Potency result in test [13], in test [14], in test [15], in test [16], in test [17] and in test [18] was “inactive” throughout. Further, the Potency result in [19] and in test [20] was “inactive” in each case.

For the origin of these results see PubChem BioAssay (Tox21).
